In experiment [1] the target is ATP-dependent translocase ABCB1 (Homo sapiens) (UniProt P08183). The experiment in a line: MDR1 (ABCB1) efflux transporter inhibition, cell-based (AID 377; in the data active = fluorescence slope change above about 50%). The conditions noted are these: MDR1-expressing cells, fluorescent substrate accumulation slope; stronger effect = higher value; concentration not given here.
In experiment [2] the target is Mitogen-activated protein kinase 7 (Homo sapiens) (UniProt Q13164). The experiment in a line: ERK5 transactivation activators in reporter cells, primary screen, cell-based, HTS (AID 1508626;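 active = luciferase signal above three times the same-plate solvent-only control wells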;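 also: luciferase driven by Gal4-ERK5 fusion binding five Gal4 sites before minimal TATA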). Particulars: HeLa Gal4-ERK5 transactivation, 18 h, at 5 µM, stronger effect = higher value.
Mitogen-activated protein kinase 7 (Homo sapiens), sequence (Q13164 whole entry, looked up, the tested form may be a part): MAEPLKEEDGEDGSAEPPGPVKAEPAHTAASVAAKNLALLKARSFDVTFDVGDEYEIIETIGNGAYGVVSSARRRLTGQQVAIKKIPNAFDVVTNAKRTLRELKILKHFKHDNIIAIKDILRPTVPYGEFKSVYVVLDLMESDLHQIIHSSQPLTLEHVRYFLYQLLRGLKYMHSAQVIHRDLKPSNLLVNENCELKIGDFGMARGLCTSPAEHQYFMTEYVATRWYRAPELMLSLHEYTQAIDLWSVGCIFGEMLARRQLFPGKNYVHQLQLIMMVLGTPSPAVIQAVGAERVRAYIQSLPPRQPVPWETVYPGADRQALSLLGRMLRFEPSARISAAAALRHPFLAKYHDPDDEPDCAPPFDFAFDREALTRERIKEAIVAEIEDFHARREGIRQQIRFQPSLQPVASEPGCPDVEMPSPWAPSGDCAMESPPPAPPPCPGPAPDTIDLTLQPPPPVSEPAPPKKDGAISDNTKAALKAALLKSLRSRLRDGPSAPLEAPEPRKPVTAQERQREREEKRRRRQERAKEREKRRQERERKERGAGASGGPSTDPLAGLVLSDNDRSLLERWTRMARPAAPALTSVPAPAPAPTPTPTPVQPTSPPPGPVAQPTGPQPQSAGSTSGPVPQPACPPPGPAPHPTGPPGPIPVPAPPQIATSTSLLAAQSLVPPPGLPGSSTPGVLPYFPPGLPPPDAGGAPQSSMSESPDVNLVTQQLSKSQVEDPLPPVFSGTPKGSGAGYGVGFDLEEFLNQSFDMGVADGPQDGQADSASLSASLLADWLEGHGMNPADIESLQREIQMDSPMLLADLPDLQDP
Experiment [3] is described as follows: LFS_MB_1R medulloblastoma cell growth inhibition, synergistic combos for chromothripsis tumors, cisplatin or BGB combos (AID 1671452; in the data active = inhibition above about 80%;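 also: cells exposed for 96 hours before readout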). The conditions noted are these: LFS_MB_1R medulloblastoma cells, stronger effect = higher value.
A short description of experiment [4]: CRL2098 osteosarcoma cell growth inhibition, synergistic combos for chromothripsis tumors, BGB or cisplatin IC20 combos (AID 1671454; in the data active = inhibition above about 80%;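 also: cells exposed for 96 h before readout; 0% = vehicle DMSO and 100% = killing by high DMSO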). The conditions noted are these: CRL2098 osteosarcoma cells, drug combinations, stronger effect = higher value.
Experiment [5] in a line: HD-MB03 medulloblastoma cell growth inhibition, synergistic combos for chromothripsis tumors, BGB or cisplatin IC20 combos (AID 1671455; in the data active = inhibition above about 83%;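 also: 0% = vehicle DMSO and 100% = high DMSO as cytotoxic control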). The conditions noted are these: HD-MB03 medulloblastoma cells, stronger effect = higher value.
Experiment [6] in a line: UWB1.289 ovarian carcinoma cell growth inhibition, synergistic combos for chromothripsis tumors, BGB or cisplatin combos (AID 1671456; in the data active = inhibition above about 80%;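 also: cells exposed to compound for four days; 0% = vehicle DMSO and 100% = killing by high DMSO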). Particulars: UWB1.289 ovarian carcinoma cells, stronger effect = higher value.
Experiment [7] in a line: LFS_MB_2R medulloblastoma cell growth inhibition, synergistic combos for chromothripsis tumors, cisplatin combos (AID 1671457; in the data active = inhibition above about 80%;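 also: cells exposed to compound for four days before readout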). Particulars: LFS_MB_2R medulloblastoma cells, stronger effect = higher value.
A short description of experiment [8]: UWB1.289_BRCA1 ovarian cancer growth, cell-based, BGB or cisplatin combinations (AID 1671459; in the data active = inhibition above about 80%). Particulars: UWB1.289 BRCA1 ovarian carcinoma, drug combinations, stronger effect = higher value.
A short description of experiment [9]: human astrocyte viability loss, single and combined drugs, cytotoxicity control for chromothriptic childhood tumor combination screen, cell-based, BGB or cisplatin IC20 combos (AID 1671460; in the data active = inhibition above about 80%;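 also: cells exposed to compounds for 96 hours before viability readout; 0% = vehicle and 100% = killing control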). The conditions noted are these: Human astrocytes, drug combinations, stronger effect = higher value.
Experiment [10] in a line: growth inhibition of DIPG glioma cells, dose response, cell-based, SU-DIPG-IV, MIPE4.0, CellTiter-Glo, qHTS (AID 1347063).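 Also: compound exposure lasted 48 hours before the viability readout.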 Particulars: SU-DIPG-IV viability, CellTiter-Glo ATP luminescence.
A short description of experiment [11]: growth inhibition of DIPG glioma cells, dose response, cell-based, SU-DIPG-XIII, MIPE5.0, CellTiter-Glo, qHTS (AID 1347064; cut-off not given, nearly all actives have AC50 up to about 23 µM;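 as to AC50: cells exposed to compound for 48 hours before the viability read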). Particulars: SU-DIPG-XIII viability, CellTiter-Glo ATP luminescence.
A short description of experiment [12]: JHH-DIPG-1 glioma cell viability, MIPE5.0 library, CellTiter-Glo luminescence, qHTS (AID 1347067; cut-off not given, nearly all actives have AC50 up to about 26 µM;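 also: cells exposed to compound for 48 hours before readout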). The conditions noted are these: JHH-DIPG-1 glioma viability, CellTiter-Glo ATP luminescence. In general terms: ATP-based viability assays read luminescence as a measure of living cells.
A short description of experiment [13]: modifiers of HSF1 nuclear foci, imaging, Selleck Cancer Library (AID 1347162; in the data active = plate-normalised HSF1 focus index below about 0.46). The conditions noted are these: human cells, at 10 µM; SSMD: measured here: HSF1 foci SSMD mean; cell count: measured here: cell number; plate-normalised HSF1 focus index: stronger effect = lower value.
Experiment [14] in a line: growth inhibition of DIPG glioma cells, dose response, cell-based, SU-DIPG-XIII, MIPE4.0, CellTiter-Glo, qHTS (AID 1347061; cut-off not given, nearly all actives have AC50 up to about 37 µM;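 also: cells exposed to compound for 48 hours before readout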). The conditions noted are these: SU-DIPG-XIII viability, CellTiter-Glo ATP luminescence.
Experiment [15] can be described thus: SU-DIPG-VI glioma cell viability, MIPE4.0 library, CellTiter-Glo luminescence, qHTS (AID 1347066).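 Also: cells exposed to compound for 48 hours before readout.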 Particulars: CellTiter-Glo ATP luminescence.
The mark [16] stands for this setting: measured here: combination with cisplatin, at 0.5 µM.
The mark [17] stands for this setting: measured here: combination with cisplatin, at 5 µM.

Records with an inconclusive call do not appear. Active and inactive are the calls of the source. Unless noted, the limit is not given here; nearly all actives have AC50 up to about 30 µM.

A word on the inhibition: it is the drop in the measured response relative to a control, in per cent. As usually defined, the AC50 is the midpoint of the concentration-response curve, whichever way the signal moves.

ATP-dependent translocase ABCB1 (Homo sapiens), sequence (P08183 whole entry, looked up, the tested form may be a part): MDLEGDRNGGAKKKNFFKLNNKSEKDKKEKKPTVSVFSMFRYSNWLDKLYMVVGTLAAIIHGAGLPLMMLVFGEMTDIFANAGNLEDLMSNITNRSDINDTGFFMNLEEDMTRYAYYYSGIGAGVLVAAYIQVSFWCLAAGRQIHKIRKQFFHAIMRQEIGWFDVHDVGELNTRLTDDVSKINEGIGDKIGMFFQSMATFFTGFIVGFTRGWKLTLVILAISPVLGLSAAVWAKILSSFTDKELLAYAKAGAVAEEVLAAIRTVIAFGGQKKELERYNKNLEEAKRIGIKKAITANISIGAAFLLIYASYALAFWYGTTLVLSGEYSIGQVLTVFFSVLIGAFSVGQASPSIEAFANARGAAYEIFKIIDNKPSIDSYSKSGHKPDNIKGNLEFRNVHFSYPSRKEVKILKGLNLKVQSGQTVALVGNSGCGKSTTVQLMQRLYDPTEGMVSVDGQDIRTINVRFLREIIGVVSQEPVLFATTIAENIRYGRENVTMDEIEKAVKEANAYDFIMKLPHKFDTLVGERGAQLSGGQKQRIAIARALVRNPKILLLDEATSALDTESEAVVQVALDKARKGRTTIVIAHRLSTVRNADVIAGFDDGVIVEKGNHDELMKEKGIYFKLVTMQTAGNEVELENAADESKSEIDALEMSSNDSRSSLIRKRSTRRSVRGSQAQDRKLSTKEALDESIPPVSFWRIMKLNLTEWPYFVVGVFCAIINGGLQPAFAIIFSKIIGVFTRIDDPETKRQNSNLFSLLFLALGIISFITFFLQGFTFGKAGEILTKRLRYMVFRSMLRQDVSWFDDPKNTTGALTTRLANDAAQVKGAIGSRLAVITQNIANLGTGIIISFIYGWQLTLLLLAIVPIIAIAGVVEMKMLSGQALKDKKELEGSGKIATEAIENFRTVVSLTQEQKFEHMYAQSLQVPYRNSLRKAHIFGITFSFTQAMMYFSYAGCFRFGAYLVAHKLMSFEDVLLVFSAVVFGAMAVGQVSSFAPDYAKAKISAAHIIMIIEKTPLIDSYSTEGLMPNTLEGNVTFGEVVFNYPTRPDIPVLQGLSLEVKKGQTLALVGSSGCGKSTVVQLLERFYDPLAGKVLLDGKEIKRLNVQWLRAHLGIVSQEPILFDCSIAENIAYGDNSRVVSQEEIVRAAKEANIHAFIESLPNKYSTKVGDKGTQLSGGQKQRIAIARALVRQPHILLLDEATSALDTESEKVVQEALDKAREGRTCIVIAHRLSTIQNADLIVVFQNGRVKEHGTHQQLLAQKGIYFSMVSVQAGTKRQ

As for `CC(C)N=c1cc2n(-c3ccc(Cl)cc3)c3ccccc3nc-2cc1Nc1ccc(Cl)cc1`, the fluorescence slope change in [1] was 72.8% (active). The luciferase signal in experiment [2] is 104 AU (inactive). Moreover, the inhibition in experiment [3] (at 0.5 µM) is -25.1% (inactive); in experiment [3] (measured here: combination with BGB IC40, at 0.05 µM), -36.1%; in experiment [3] (setting [16]), -57.3%; in [3] (setting [17]), -48.3%; in experiment [4] (at 0.5 µM), -74.7% (inactive); in experiment [4] (measured here: combination with BGB at IC20, at 0.5 µM) it was -58.6%. For the same molecule, the inhibition in [4] (measured here: combination with cisplatin at IC20, at 0.5 µM) is -130%; in experiment [5] (at 0.5 µM) it was -15.1% (inactive); in experiment [5] (measured here: combo with BGB at IC20, at 0.5 µM) it was -15%; in [5] (measured here: combo with cisplatin at IC20, at 0.5 µM), -18.6%; in experiment [6] (at 0.5 µM) it was -8.97% (inactive); in experiment [6] (measured here: inhibition with BGB combination, at 0.05 µM), -17.6%. The inhibition in [6] (measured here: inhibition with cisplatin combination, at 0.05 µM) is -17.6%; in [7] (at 0.5 µM) it was -8.06% (inactive); in [7] (setting [16]), 1.44%; in experiment [7] (setting [17]), -0.801%; in experiment [8] (BGB combination, concentration series, at 5 µM) it was -7.22%; in [8] (at 0.5 µM) it was -11.4% (inactive). Further, the inhibition in experiment [8] (cisplatin combination, concentration series, at 5 µM) was 14.7%; in experiment [9] (at 0.5 µM), -9.92% (inactive); in experiment [9] (measured here: combo with BGB IC20, at 0.5 µM), 3.64%; in experiment [9] (measured here: combo with cisplatin IC20, at 0.5 µM), -24.8%.

Regarding `CC(=O)SCC(Cc1ccccc1)C(=O)NCC(=O)OCc1ccccc1` (centres undefined), the fluorescence slope change in experiment [1] is 12.8% (inactive). Moreover, the AC50 in [10] is 833 nM (active). Also, the molecule was classed as inactive in [11] and in [12].

As for `COc1cccc2c1C(=O)c1c(O)c3c(c(O)c1C2=O)C[C@@](O)(C(C)=O)C[C@@H]3OC1CC(N)C(O)C(C)O1` (some centres undefined), in [1], the fluorescence slope change was 95.8% (active).

For the molecule `CC[C@]1(O)CC2CN(CCc3c([nH]c4ccccc34)[C@@](C(=O)OC)(c3cc4c(cc3OC)N(C=O)[C@H]3[C@@](O)(C(=O)OC)[C@H](OC(C)=O)[C@]5(CC)C=CCN6CC[C@]43[C@@H]65)C2)C1` (some centres undefined), in experiment [13], the SSMD is 1.41, the cell count is 6460 and the plate-normalised HSF1 focus index is 1.08 (inactive).

In the case of `CO/N=C(/C(=O)N[C@@H]1C(=O)N2C(C(=O)O)=C(COC(N)=O)CS[C@H]12)c1ccco1`, the fluorescence slope change in [1] was -2.3% (inactive).

As for `COc1cc([C@@H]2c3cc4c(cc3[C@@H](O[C@@H]3O[C@@H]5CO[C@@H](C)O[C@H]5[C@H](O)[C@H]3O)[C@H]3COC(=O)[C@H]23)OCO4)cc(OC)c1O`, the call in [14], in experiment [11], in [15] and in experiment [12] was inactive. The SSMD in experiment [13] is -0.198. The cell count in [13] was found to be 6820. The plate-normalised HSF1 focus index in experiment [13] is 0.99 (inactive). Further, the luciferase signal in experiment [2] was 48 AU (inactive).

Consider `CC(=O)N1CCN(c2ccc(OC[C@H]3CO[C@](Cn4ccnc4)(c4ccc(Cl)cc4Cl)O3)cc2)CC1`, for which, in [2], the luciferase signal was 40 AU (inactive).

For `COCC1=C(C(=O)OC(C)OC(=O)OC(C)C)N2C(=O)[C@@H](NC(=O)/C(=N\OC)c3csc(N)n3)[C@H]2SC1` (some centres undefined), the luciferase signal in experiment [2] was 40 AU (inactive).

With `CCCCC[C@H](O)/C=C/[C@H]1[C@H](O)CC(=O)[C@@H]1CCCCCCC(=O)O`, the call in experiment [14], in [10], in experiment [15] and in experiment [12] was inactive.

In the case of `COc1cccc2c1C(=O)c1c(O)c3c(c(O)c1C2=O)C[C@@](O)(C(=O)CO)C[C@@H]3O[C@H]1C[C@H](N)[C@@H](O)[C@H](C)O1`, the AC50 is 833 nM (active) in experiment [10], 833 nM (active) in experiment [11], 4180 nM (active) in [15] and 2350 nM (active) in [12]. Further, the SSMD in experiment [13] is -16.4. The cell count in experiment [13] came out at 7260. In [13], the plate-normalised HSF1 focus index is 0.155 (active). Moreover, the luciferase signal in [2] was 20 AU (inactive).

`CN1CCN2c3ncccc3Cc3ccccc3C2C1` (centres undefined): the result in experiment [14], in experiment [11], in experiment [15] and in [12] was inactive.

Source of the values: PubChem BioAssay.
